From PubChem BioAssay (NCI)
About 83,000 compounds went through this panel and 20% of them were active in at least one assay; those are over-represented in the sample as a whole.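 The endpoint reported here, percent growth, reads 100 for growth as untreated, 0 for no net growth and -100 for all cells dead.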 Activity calls are given as the source filed them. The calls were made as follows: active = growth percent below 10; inactive = the rest.

Assays:
Assay in all cases: NCI-60 one-dose screen, 48 h (100 = growth as untreated, 0 = no growth, -100 = all killed)
Settings in all cases: 10 µM unless noted
[1] = tested on: RPMI-8226 leukemia
[2] = tested on: OVCAR-8 ovarian
[3] = tested on: OVCAR-5 ovarian
[4] = tested on: OVCAR-4 ovarian
[5] = tested on: SK-OV-3 ovarian
[6] = tested on: IGROV1 ovarian
[7] = tested on: OVCAR-3 ovarian
[8] = tested on: NCI/ADR-RES ovarian
[9] = tested on: T-47D breast
[10] = tested on: HS 578T breast

Measured: growth

Cn1cc(-c2csc(-c3c[nH]c4ncccc34)n2)c2cc(Br)cnc21
active: [4] -34.6% | [5] 0.893%
inactive: [1] 61.8% | [2] 22.4% | [3] 82.3% | [6] 27.3% | [7] 20.6% | [8] 29.2% | [9] 20.7%

COc1ccc(C2CC(c3ccc(OC)c(OC)c3)=NN2C(=O)c2cc(OC)c(OC)c(OC)c2)cc1 (stereo not given)
active: [7] -45.1%
inactive: [1] 50.2% | [2] 34.2% | [3] 66.5% | [4] 58.8% | [5] 30.3% | [6] 31.5% | [8] 13% | [9] 36.4%

CCCCCCC/C(=N\N=C(N)N)c1ccc(O)cc1
inactive: [1] 11% | [2] 60.4% | [3] 58.3% | [4] 36.2% | [5] 46.8% | [6] 33.6% | [7] 35.8% | [8] 69.9%
active: [9] -31.6%

COc1ccc(-c2cnnn2-c2cc(OC)c3c(c2)OCO3)cc1
inactive: [2] 13.1% | [3] 45.1% | [4] 64.7% | [6] 17.9% | [8] 12.1% | [9] 50.3%
active: [1] 9.18% | [5] -1.59% | [7] -37.5%

Oc1[nH]c2ccccc2c1/C=c1/ccc2c(c1)N=C(c1cc(F)cc(F)c1)N=2
inactive: [1] 27.5% | [2] 76.9% | [3] 85% | [4] 57.8% | [5] 85% | [6] 63.3% | [7] 55.9% | [10] 69.4% | [8] 61.4% | [9] 40.3%

COc1cc(OC)c2sc(-c3ccc(-n4cncc4-c4ccc(N)cc4)cc3)nc2c1
inactive: [1] 64% | [2] 77.4% | [3] 100% | [4] 63.1% | [5] 120% | [6] 104% | [7] 77.6% | [8] 68.9% | [9] 60.6%

O=C(CSc1nnc(Nc2ccccc2)s1)NCCc1ccc(F)cc1
active: [6] -2.38%
inactive: [1] 145% | [2] 117% | [3] 92.9% | [4] 102% | [5] 113% | [7] 113% | [10] 119% | [8] 99.3% | [9] 94.8%

NC(N)=NC(N)=NCCCc1ccccc1
inactive: [1] 62.6% [100 µM] | [2] 71.1% [100 µM] | [3] 76.3% [100 µM] | [4] 70% [100 µM] | [5] 67.7% [100 µM] | [6] 53.1% [100 µM] | [7] 56.9% [100 µM] | [8] 81.2% [100 µM] | [9] 53.7% [100 µM]

O=C(CCc1nnc(Cn2cncn2)o1)c1nc2ccccc2[nH]1
inactive: [1] 108% | [2] 107% | [3] 107% | [4] 111% | [5] 116% | [6] 118% | [7] 122% | [8] 105% | [9] 108%

CCC1=C(c2ccc(OC)cc2)C(C)Oc2cc(OC(C)=O)ccc21 (stereo not given)
inactive: [1] 75.6% | [2] 68.8% | [3] 128% | [4] 72.4% | [5] 80.6% | [6] 104% | [7] 86.9% | [8] 75.6% | [9] 65.4%

C=Cc1nn2c(CCC(=O)c3nc4ccccc4[nH]3)nnc2s1
inactive: [1] 110% | [2] 108% | [3] 102% | [4] 110% | [5] 106% | [6] 106% | [7] 107% | [8] 100% | [9] 106%

COc1ccc(-n2nnc(C(=O)O)c2-c2cc(OC)c(OC)c(OC)c2)cc1
inactive: [1] 99.5% | [2] 100% | [3] 103% | [4] 109% | [5] 99.1% | [6] 116% | [7] 119% | [8] 109% | [9] 104%

COc1ccc(-c2c3c(nn2-c2ccc(N)cc2)CCc2cnoc2-3)cc1OC
inactive: [1] 60% | [2] 65% | [3] 94.1% | [4] 102% | [5] 124% | [6] 97.6% | [7] 83.1% | [8] 77.6% | [9] 97%

Cc1nc(N)[nH]c(=O)c1C
active: [6] 9.58%
inactive: [1] 83.7% | [2] 105% | [3] 98.3% | [4] 111% | [5] 99.4% | [7] 121% | [8] 91% | [9] 83%

Cc1cc(=O)n2n1-c1ccc(Cl)cc1NC(=O)C2
inactive: [1] 99.2% | [2] 97% | [3] 103% | [4] 98.8% | [5] 109% | [6] 112% | [7] 108% | [8] 108% | [9] 118%

CC(C)[O-].CC(C)[O-].CN(CCN(C)Cc1cc(F)cc(F)c1[O-])Cc1cc(F)cc(F)c1[O-].[Ti+4]
active: [6] -42.2% | [7] 4.78% | [9] 9.18%
inactive: [1] 32.9% | [2] 10.6% | [3] 12.4% | [4] 14% | [5] 16.4% | [8] 11.2%

C=CCCCCCCCCC(=O)[O][Sn]([CH2]CCC)([CH2]CCC)[CH2]CCC
active: [1] -27.3% | [2] -74.2% | [3] -89.4% | [4] -96.7% | [5] -98.8% | [6] -72.9% | [7] -97.9% | [10] -46.4% | [8] -90.3% | [9] -71.5%

COc1ccc2nc3cc(Cl)ccc3c(N3CCN(c4ccnc(Nc5ccc(F)cc5)n4)CC3)c2c1
inactive: [1] 63.4% | [2] 75.8% | [3] 95% | [4] 64.8% | [5] 111% | [6] 87.5% | [7] 82.4% | [10] 94.2% | [8] 71.3% | [9] 54.5%

COc1ccc(/C(=C2\O[C@@H]([C@H](O)CO)[C@H]3OC(C)(C)O[C@@H]23)c2cc(OC)c(OC)c(OC)c2)cc1O
inactive: [1] 73.3% | [2] 107% | [3] 90% | [4] 104% | [5] 106% | [6] 100% | [7] 97.4% | [8] 24.5% | [9] 102%

CCOC(=O)C(C(C)=O)c1nc2sc3cc(Cl)ccc3n2c(=N)c1C#N (stereo not given)
inactive: [1] 97.9% | [2] 80.9% | [3] 114% | [4] 77.9% | [5] 84.6% | [6] 84.3% | [7] 107% | [8] 87.2% | [9] 77.9%

COc1ccc2c(c1)nc(N)c1c3cc(C)c(C)cc3cn21
inactive: [1] 81.1% | [2] 82.3% | [3] 111% | [4] 78.5% | [5] 86.8% | [6] 77.2% | [7] 70.6% | [8] 37.3% | [9] 63.8%

COc1ccc2c(c1)nc(N)c1c3cc(OC)c(OC)cc3cn21
inactive: [1] 42.8% | [2] 40.9% | [3] 62.5% | [4] 69.8% | [5] 43.9% | [6] 65.4% | [7] 37.6% | [8] 33.9% | [9] 64%

O=C1C[C@@H]2/C(=C(O)\C=C\c3ccccc3)C(=O)C=C[C@@H]2O1
active: [2] 8.54% | [6] -52.6% | [10] -2.33% | [8] 7.67%
inactive: [1] 32.5% | [3] 51.5% | [4] 37.5% | [5] 86.1% | [9] 16.7%

COc1ccc2nc(-c3ccc(-n4cncc4-c4ccc(OC)c(N)c4)cc3)sc2c1
inactive: [1] 88.2% | [2] 96.8% | [3] 108% | [4] 87% | [5] 117% | [6] 113% | [10] 101% | [8] 115% | [9] 102%

NC(=O)N/N=C/c1ccc(Br)o1
inactive: [1] 109% | [2] 107% | [3] 98.7% | [4] 111% | [5] 101% | [6] 97.8% | [10] 109% | [8] 105% | [9] 91.4%

CSc1nnc(C2=CC(=O)c3ccccc3C2=O)n1-c1ccccc1
inactive: [1] 72.2% | [2] 94.6% | [3] 113% | [4] 99.2% | [5] 93.7% | [6] 80.4% | [10] 112% | [8] 98% | [9] 78.4%

OC(CCC(O)(c1ccccc1)c1ccccc1)(c1ccccc1)c1ccccc1
inactive: [1] 35.5% | [2] 84.7% | [3] 97.2% | [4] 99.4% | [5] 103% | [6] 90.7% | [10] 75.1% | [8] 68.9% | [9] 94.1%

C=C(C)[C@H]1CC/C(C)=C/CC[C@]2(C)O[C@H]2CC/C(COC(C)=O)=C\C1=O
active: [1] -80.2%
inactive: [2] 107% | [3] 98.7% | [4] 123% | [5] 111% | [6] 74.4% | [10] 119% | [8] 102% | [9] 95.1%

CC1(C)OC(=O)C(=Cc2ccccc2Br)C(=O)O1
inactive: [1] 95.5% | [2] 99.4% | [3] 96.6% | [4] 102% | [5] 111% | [6] 102% | [10] 101% | [8] 106% | [9] 102%
